Reference: PubChem BioAssay AID624304 (Sanford-Burnham Center for Chemical Genomics, 2012)
In all, about 360,000 compounds went through this assay and about 1,800 (0.5%) were called active. The list comes from a sample in which actives are over-represented; it also holds similar structures and randomly drawn compounds. Values without a mark were called inactive.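 The calls were made as follows: active = interference check ratio from 0.5 to 1.5 plus GFP to RFP signal ratio inhibition reaching or exceeding a fixed threshold (cut at about 30% in these data, passing the limit was not always enough); inactive = the rest.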

Experiment: gst-4 reporter inhibition in live C. elegans – whole organism, uHTS, GFP/RFP fluorescence ratio, strain VP596, SKN-1 inhibitor project, primary screen (AID 624304)
Settings: C. elegans VP596 Pgst-4::GFP/RFP ratio, acrylamide-induced, 24 h; at 21.8 µM; stronger effect = higher value

Row | SMILES | inhibition
1 | CN1CN(C)c2ccc([N+](=O)[O-])c3cccc1c23 | 38.8% (active)
2 | COCCn1cnc2c1c(=O)n(CC(=O)NN)c(=O)n2Cc1ccccc1 | 5.34%
3 | Cc1nc2nc(CSc3nc4ccccc4s3)cc(=O)n2[nH]1 | 31.9% (active)
4 | COc1cc2[nH]c(=S)n(CCN3CCCCC3C)c(=O)c2cc1OC (stereo not drawn) | 56.1% (active)
5 | CC(Oc1ccc(Cl)cc1)C(=O)OCC(=O)Nc1ncc(Cl)cc1Cl (stereo not drawn) | 6.67%
6 | Clc1ccc(Nc2ccc3ccccc3n2)cc1 | 47.2% (active)
7 | Cc1cc(N=Nc2ccc3ccccc3c2)ccc1O | 44.4% (active)
8 | CN(Cc1ccccc1)C(=O)COC(=O)c1ccccc1Nc1ccccc1 | -4.32%
9 | CCC(=O)N1CCc2cc(S(=O)(=O)CCC(=O)N3CCN(c4ccccc4F)CC3)ccc21 | 20.2%
10 | CC(=O)c1ccc(N2CCN(C(=O)c3ccc(Cl)c(S(=O)(=O)NC4CC4)c3)CC2)c(F)c1 | 14.2%
11 | O=C1/C(=C/c2cccs2)CCC1C1CCCC1 (stereo not drawn) | 41.6% (active)
12 | COC(=O)c1ccc(C2NC(=O)NC(C)=C2C(=O)N(C)C)cc1 (stereo not drawn) | 0.51%
13 | CCc1ccc(-c2nc(SCC(=O)NC3CCCC3)n[nH]2)cc1 | 3.3%
14 | c1ccc(Nc2nc(-c3ccncc3)cs2)nc1 | 38.3% (active)
15 | C/C(=N\NC(=O)OC(C)(C)C)c1ccc[nH]1 | 10.7%
16 | Fc1ccc(N2N=C(c3cccs3)CC2c2ccco2)c(F)c1 (stereo not drawn) | 12.6%
17 | CCN(CC)S(=O)(=O)c1ccc(N(C)Cc2cccc(OC)c2OC)nc1 | 13.3%
18 | C#CCN(C[C@H]1[C@H](OC(=O)NC2CCCC2)[C@H](OC(=O)NC2CCCC2)C[C@H]2C(=O)N(c3ccccc3)C(=O)[C@@H]12)S(=O)(=O)c1ccc(C)cc1 | 11.9%
19 | O=C(NCCCN1CCOCC1)C1CCCN(S(=O)(=O)N2CCCCC2)C1 (stereo not drawn) | 6.87%
20 | CCCCN1C[C@H](c2ccc(Br)cc2)[C@@H](CC(=O)Nc2ccc(Br)cc2)C1=O | 46.8% (active)
21 | N#C/C(=C/c1ccc(Cl)cc1)NC(=O)c1ccccc1 | -13.8%
22 | COc1cccc(NC(=O)C2C(c3ccccc3)C2(Cl)Cl)c1 (stereo not drawn) | -10.4%
23 | COCCNC(=O)CCCN1C(=O)c2ccccc2Sc2ncccc21 | 4.78%
24 | COc1cccc(NC(=O)C(Sc2nnnn2C)c2ccccc2)c1 (stereo not drawn) | 17.4%
25 | COCCNC(=O)c1ccc(-n2c(SCc3cccnc3)nc3ccccc3c2=O)cc1 | 7.94%

Row | SMILES | inhibition
26 | Cn1c(SCC(=O)N2CCOCC2)nnc1-c1ccc2ncccc2c1 | 3.82%
27 | CC(=O)N1CCN(C(=O)C2(NC(=O)Nc3ccc(C)cc3)CCCCC2)CC1 | -13.7%
28 | CC/C(=C\c1ccc(Cl)cc1)c1ccncc1 | 57.3% (active)
29 | COc1ccc(S(=O)(=O)NCc2cccnc2)cc1NC(=O)c1ccc(C)cc1 | 22.1%
30 | Cc1cc(NC(=O)CCN2CCN(Cc3ccccc3)CC2)ccc1Br | 1.51%
31 | CC1=NNC(=O)C1Cc1c(Cl)cccc1Cl (stereo not drawn) | -3.65%
32 | COc1cccc(CNS(=O)(=O)c2ccc3c(c2)N(C(C)=O)CCS3)c1 | 19.6%
33 | OC(c1nnc(-c2ccccc2)o1)c1cccs1 (stereo not drawn) | -9.63%
34 | CC(=O)NC1CC2CCCC(C1)N2CC(=O)Nc1ccccc1 (stereo not drawn) | -18.6%
35 | CCCCn1c(=S)[nH]c2cc(S(=O)(=O)N3CCCCC3)ccc21 | 15.1%
36 | Clc1ccc(-c2csc(-c3ccncc3)n2)cc1 | 73.1% (active)
37 | CC(C)(CNCC(O)c1ccccc1)N1CCOCC1 (stereo not drawn) | -7.82%
38 | O=C(Nc1ccc(Cl)cn1)c1ccccc1-c1ccccc1 | 19.1%
39 | Cc1ccc(N/C(N)=N/c2nc(C(F)(F)F)cc(C(F)(F)F)n2)cc1 | 2.4%
40 | COc1ccc(C)cc1NC(=O)c1[nH]c(C)c(C(C)=O)c1C | -2.27%
41 | Cc1nc2ccccc2cc1OCc1ccc(F)cc1 | 90.3% (active)
42 | Cc1cccc(N2CCN(C(=O)c3cccc(S(=O)(=O)N4CCc5ccccc5C4)c3)CC2C)c1 (stereo not drawn) | -16.8%
43 | Cc1nc2c(-c3ccc(F)cc3)c(C)nn2c(C)c1CCC(=O)N1CCN(c2ccccn2)CC1 | -5.8%
44 | Cc1ccc(-c2ccc(CN3C(C(C)C)C(=O)N(Cc4cn(CCC5OCCO5)nn4)CCS3(=O)=O)cc2)cc1 (stereo not drawn) | 12.6%
45 | COc1ccc(N2CCN(C(=O)C3CCN(S(=O)(=O)c4ccc(C)cc4)CC3)CC2)cc1 | 5.77%
46 | Brc1ccc(-c2nnc(-c3ccccc3)o2)o1 | 47.1% (active)
47 | COc1cccc(NC(=S)C(C#N)=C2N(C)c3ccccc3N2C)c1 | -3.75%
48 | Cc1cc(C)c2nc(-c3cccnc3)cc(C(=O)Nc3ccc(S(=O)(=O)Nc4onc(C)c4C)cc3)c2c1 | 0.27%
49 | CCOC(=O)/C=C/CN(C(=O)OC(C)(C)C)S(=O)(=O)N1CC=CC1 | 35.2% (active)
50 | COc1ccc(N2C(=O)C(CC(=O)Nc3ccc(F)cc3)N(CCc3cccs3)C2=O)cc1 (stereo not drawn) | -3.33%

Row | SMILES | inhibition
51 | CCC(=O)Nc1ccc(S(=O)(=O)Nc2c(NC)c3ccccc3oc2=O)cc1 | 9.74%
52 | Cn1c(CC(=O)Nc2ccc(F)cc2)nnc1SCC(=O)NC1CCCCC1 | 7.79%
53 | N#CC(=C1CCCC1)c1nc(-c2ccc(Cl)cc2)cs1 | -17.2%
54 | COCCN(C(=S)Nc1cccc(Cl)c1C)C(C)c1ccco1 (stereo not drawn) | 2.25%
55 | COC[C@@H]1NS(=O)(=O)c2ccc(Br)cc2O[C@H]1c1ccccc1 | 14.6%
56 | CCOC(=O)C1=C(CNC2CCCCC2)NC(=O)NC1c1cc(C)ccc1C (stereo not drawn) | -5.96%
57 | CCCC(=O)N1CCC1(C)C(=O)NCc1ccc(C(C)C)cc1 (stereo not drawn) | 14.8%
58 | CSc1ccc(CNC(=O)c2ccc(NC(=O)C3=CSCCO3)cc2)cc1 | 22.9%
59 | Cc1nnsc1C(=O)N/N=C/c1cccc(C(F)(F)F)c1 | 6.82%
60 | CN1CCN(C(CNS(=O)(=O)c2cccs2)c2cccnc2)CC1 (stereo not drawn) | -8.82%
61 | O=C(CSc1nnc(-c2ccco2)o1)NCC(=O)c1ccccc1 | -0.628%
62 | O=C1CC2(CCN(C(=O)COc3ccc(F)cc3)CC2)Oc2ccccc21 | -3.05%
63 | COc1ccc(-c2nc(CS(=O)CC(=O)NCc3cccnc3)c(C)o2)cc1OC (stereo not drawn) | 0.495%
64 | FC(F)(F)c1ccc2nnc(-c3c(Cl)cccc3Cl)n2c1 | 13.4%
65 | Clc1ccc(Nc2nc(-c3cccs3)cs2)nc1 | 84.2% (active)
66 | O=C(NCCCn1ccnc1)C(=O)NCC1OCCN1S(=O)(=O)c1cc(F)ccc1F (stereo not drawn) | -7.89%
67 | CC1CN(S(=O)(=O)c2ccc(C(=O)NN3CCN(C)CC3)cc2)CC(C)O1 (stereo not drawn) | -5.41%
68 | Cc1ccc2c(=O)oc(N(C)C)nc2c1 | 8.34%
69 | CCCCS(=O)c1snnc1C (stereo not drawn) | 0.19%
70 | CC(=O)Nc1ccc(NC(=O)CSc2nnc(COc3ccccc3C)n2CC2CCCO2)cc1 (stereo not drawn) | -7.59%
71 | COc1ccc(C(C#N)(CC(=O)O)c2cnccn2)cc1OC (stereo not drawn) | 7.82%
72 | O=C(CSc1ccccc1)Nc1cccc(S(=O)(=O)N2CCCCC2)c1 | 12.9%
73 | CC(C)Sc1nc(N)nc2c1ncn2C1OC(CO)C(O)C1O (stereo not drawn) | 8.48%
74 | CC(C=Cc1ccccc1)=NNS(=O)(=O)c1ccc([N+](=O)[O-])cc1 | 21.6%
75 | C[C@H]1CN(c2ccc(Br)cc2)C(=O)[C@@H]1CC(=O)Nc1ccc(Br)cc1 | -1.36%

Row | SMILES | inhibition
76 | CCOc1ccc(CNC(=O)C2CC(=O)N(C3CCCC3)C2)cc1OC (stereo not drawn) | 8.98%
77 | COc1ccc(Cc2nnc(NC(=O)c3cc(OC)c(OC)c(OC)c3)s2)cc1OC | -13.7%
78 | CC1CN(c2nc(Nc3ccccc3)nc(N)c2[N+](=O)[O-])CC(C)O1 (stereo not drawn) | 38% (active)
79 | CCn1c(=S)[nH]c2cc(S(=O)(=O)N3CCOCC3)ccc21 | -5.66%
80 | CCCCNC(=O)c1onc(CSc2cccc(OC)c2)c1C(=O)O | -12.1%
81 | CC(=O)N(CN1C(=O)C2CC=CCC2C1=O)c1cccc(Cl)c1 (stereo not drawn) | 36.1% (active)
82 | COc1ccc2nc(N3CCN(C(=O)c4ccc([N+](=O)[O-])o4)CC3)sc2c1 | 2.32%
83 | CCc1nc2c(OCc3ccc(C(=O)OC)cc3)cccn2c1N(C)C(=O)C(C)C | 7.01%
84 | Cc1c(C=O)c2ccccc2n1CC(=O)O | -4.35%
85 | COCCNc1nc(N)c([N+](=O)[O-])c(N2CCCCCC2)n1 | 23.7%
86 | COc1ccccc1N(C)S(=O)(=O)c1ccc(Cl)c(C(=O)Nc2ccncc2)c1 | 23.4%
87 | COc1cc(OC)cc(C(=O)OCC(=O)Nc2sccc2C(N)=O)c1 | 0.966%
88 | CCCC(NCC(=O)Nc1ccccc1C(=O)NC1CC1)c1ccccc1 (stereo not drawn) | 11.1%
89 | COc1cc(C(=O)Nc2nccs2)cc(OC)c1OC | 41.9% (active)
90 | O=C(NCCc1ccccc1)C1CCC(Cn2c(=O)c3ccccc3n(Cc3cccnc3)c2=O)CC1 (stereo not drawn) | 2.01%
91 | CSCCNCc1cn(-c2ccc(F)cc2F)nc1-c1ccccc1C | -14.2%
92 | CCn1nccc1C(=O)Nc1ccc(S(=O)(=O)NC23CC4CC(CC(C4)C2)C3)cc1 | 5.56%
93 | O=C1CCC([N+](=O)[O-])C(c2ccccc2Br)N1 (stereo not drawn) | 9.01%
94 | Cc1cccc(OCC(=O)Nc2ccccc2F)c1 | 11.3%
95 | COc1ccc(OC)c(/C(C)=N\NC(=O)c2cc3cc(Cl)ccc3n2C)c1 | 1.75%
96 | O=C(Nc1ccc(Oc2ccccc2)cc1)c1ccco1 | 38.8% (active)
97 | O=C(NCCc1cccc(F)c1)C1CCCN(c2nc3ccccc3s2)C1 (stereo not drawn) | 10.3%
98 | CCCNC(=O)C1(C)CCN(C(=O)c2ccccc2OC(F)(F)F)C1 (stereo not drawn) | -0.325%
